Laboratory results taken from PubChem BioAssay AID1159580 (chemical genetic matrix, 2015).
Values joined by “and” are separate entries in the source; they are usually repeats but may differ in a detail not shown here. Identical values can stand only once. In all, about 5,500 compounds went through this assay and about 2,000 (36%) were called active. About 18% were inconclusive and are not listed. Cut-off read from the data, not from the text of the source: active = normalized growth mostly below about 0.91 (no sharp cut-off); inconclusive = no clear call, values can overlap the other calls; inactive = mostly above about 0.92. The list shows a part of the results.

Assay: chemical genetic growth profiling, strain panel (AID 1159580);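 note: tested at 20 µM; growth read once vehicle control cultures reached saturation at 30 °C; 1 = growth at the plate median or of vehicle wells; lower values mean less growth of the strain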
Conditions: growth OD

Measured: normalized growth

CC1=C(/C=C/C(C)=C/C=C/C(C)=C\C(=O)O)C(C)(C)CCC1
inactive: S. cerevisiae deletion strains, locus YJR075W, strain HOC1, hits give low values 0.962 and 1.01 | S. cerevisiae deletion strains, locus YKL009W, strain mrt4, hits give low values 0.94 | S. cerevisiae deletion strains, locus YKL068W, hits give low values 1 | S. cerevisiae deletion strains, locus YKL085W, strain MDH1 (second series), hits give low values 0.941 | S. cerevisiae deletion strains, locus YKL085W, strain MDH1, hits give low values 0.941 | S. cerevisiae deletion strains, locus YKL160W, strain elf1, hits give low values 0.977 | S. cerevisiae deletion strains, locus YKL190W, strain CNB1, hits give low values 0.989 | S. cerevisiae deletion strains, locus YKR001C, strain vps1, hits give low values 0.942 | S. cerevisiae deletion strains, locus YKR026C, strain gcn3, hits give low values 0.982 | S. cerevisiae deletion strains, locus YKR091W, strain srl3, hits give low values 0.988 | S. cerevisiae deletion strains, locus YLL001W, strain dnm1, hits give low values 0.93 | S. cerevisiae deletion strains, locus YLL026W, hits give low values 0.966 | S. cerevisiae deletion strains, locus YLL041C, strain sdh2, hits give low values 0.99 | S. cerevisiae deletion strains, locus YLR027C, strain aat2, hits give low values 0.958 | S. cerevisiae deletion strains, locus YLR039C, strain RIC1, hits give low values 0.866 | S. cerevisiae deletion strains, locus YLR058C, strain SHM2, hits give low values 1 | S. cerevisiae deletion strains, locus YLR102C, strain apc9, hits give low values 1 | S. cerevisiae deletion strains, locus YLR113W, strain HOG1, hits give low values 1.08 | S. cerevisiae deletion strains, locus YLR221C, strain rsa3, hits give low values 1.02 | S. cerevisiae deletion strains, locus YLR258W, strain gsy2, hits give low values 0.992 | S. cerevisiae deletion strains, locus YLR262C, strain YPT6 (second series), hits give low values 0.925 | S. cerevisiae deletion strains, locus YLR262C, strain YPT6, hits give low values 0.875 | S. cerevisiae deletion strains, locus YLR268W, strain sec22, hits give low values 0.966 | S. cerevisiae deletion strains, locus YLR320W, strain mms22, hits give low values 0.993 | S. cerevisiae deletion strains, locus YLR330W, strain CHS5, hits give low values 1.01 | S. cerevisiae deletion strains, locus YLR342W, strain FKS1 (second series), hits give low values 0.952 | S. cerevisiae deletion strains, locus YLR342W, strain FKS1, hits give low values 0.953 | S. cerevisiae deletion strains, locus YLR357W, strain rsc2, hits give low values 0.982 | S. cerevisiae deletion strains, locus YLR370C, strain arc18, hits give low values 0.996 | S. cerevisiae deletion strains, locus YLR371W, strain rom2, hits give low values 1.01 | S. cerevisiae deletion strains, locus YLR384C, strain iki3, hits give low values 0.973 | S. cerevisiae deletion strains, locus YLR418C, strain cdc73, hits give low values 0.846 | S. cerevisiae deletion strains, locus YML016C, strain PPZ1, hits give low values 1 | S. cerevisiae deletion strains, locus YML032C, strain rad52, hits give low values 0.978 | S. cerevisiae deletion strains, locus YML120C, strain ndi1, hits give low values 0.977 | S. cerevisiae deletion strains, locus YML124C, strain tub3, hits give low values 0.998 | S. cerevisiae deletion strains, locus YMR058W, strain fet3, hits give low values 0.978 | S. cerevisiae deletion strains, locus YMR078C, strain ctf18, hits give low values 0.998 | S. cerevisiae deletion strains, locus YMR125W, strain sto1, hits give low values 1.01 | S. cerevisiae deletion strains, locus YMR129W, hits give low values 0.987 | S. cerevisiae deletion strains, locus YMR205C, strain PFK2, hits give low values 0.971 | S. cerevisiae deletion strains, locus YMR223W, strain ubp8, hits give low values 0.976 | S. cerevisiae deletion strains, locus YMR231W, strain pep5, hits give low values 0.98 | S. cerevisiae deletion strains, locus YMR263W, strain SAP30, hits give low values 0.956 | S. cerevisiae deletion strains, locus YMR307W, strain GAS1, hits give low values 0.909 and 1.05 | S. cerevisiae deletion strains, locus YNL067W, strain RPL9B, hits give low values 0.951 | S. cerevisiae deletion strains, locus YNL071W, strain lat1, hits give low values 0.994 | S. cerevisiae deletion strains, locus YNL128W, strain TEP1, hits give low values 0.985 | S. cerevisiae deletion strains, locus YNL153C, strain GIM3, hits give low values 0.933 | S. cerevisiae deletion strains, locus YNL175C, strain NOP13, hits give low values 1.02 | S. cerevisiae deletion strains, locus YNL183C, strain NPR1, hits give low values 0.952 | S. cerevisiae deletion strains, locus YNL197C, strain WHI3, hits give low values 1.03 | S. cerevisiae deletion strains, locus YNL209W, strain ssb2, hits give low values 0.988 | S. cerevisiae deletion strains, locus YNL224C, strain SQS1, hits give low values 1.01 | S. cerevisiae deletion strains, locus YNL233W, strain BNI4, hits give low values 0.947 | S. cerevisiae deletion strains, locus YNL248C, strain rpa49, hits give low values 1.02 | S. cerevisiae deletion strains, locus YNL250W, strain rad50, hits give low values 0.992 | S. cerevisiae deletion strains, locus YNL271C, strain bni1, hits give low values 0.994 | S. cerevisiae deletion strains, locus YNL298W, strain CLA4, hits give low values 0.979 | S. cerevisiae deletion strains, locus YNL307C, strain MCK1, hits give low values 0.931 | S. cerevisiae deletion strains, locus YNL322C, strain KRE1 (second series), hits give low values 0.986 | S. cerevisiae deletion strains, locus YNL322C, strain KRE1, hits give low values 0.997 and 1.03 | S. cerevisiae deletion strains, locus YNR049C, strain mso1, hits give low values 0.988 | S. cerevisiae deletion strains, locus YNR052C, strain pop2, hits give low values 1.01 | S. cerevisiae deletion strains, locus YOL006C, strain TOP1, hits give low values 0.909 | S. cerevisiae deletion strains, locus YOL012C, strain htz1 0.855 | S. cerevisiae deletion strains, locus YOL147C, strain pex11, hits give low values 0.995 | S. cerevisiae deletion strains, locus YOR001W, strain rrp6, hits give low values 0.965 | S. cerevisiae deletion strains, locus YOR061W, strain CKA2, hits give low values 1.01 | S. cerevisiae deletion strains, locus YOR069W, strain VPS5, hits give low values 1.01 | S. cerevisiae deletion strains, locus YOR070C, strain gyp1, hits give low values 0.996 | S. cerevisiae deletion strains, locus YOR080W, strain dia2, hits give low values 0.986 | S. cerevisiae deletion strains, locus YOR083W, strain WHI5 (second series), hits give low values 1.03 | S. cerevisiae deletion strains, locus YOR083W, strain WHI5, hits give low values 0.954 | S. cerevisiae deletion strains, locus YOR106W, strain vam3, hits give low values 0.927 | S. cerevisiae deletion strains, locus YOR136W, strain idh2, hits give low values 0.991 | S. cerevisiae deletion strains, locus YOR144C, strain elg1, hits give low values 1.01 | S. cerevisiae deletion strains, locus YOR184W, strain ser1, hits give low values 0.95 | S. cerevisiae deletion strains, locus YOR231W, strain MKK1, hits give low values 1.05 | S. cerevisiae deletion strains, locus YOR265W, strain rbl2, hits give low values 0.987 | S. cerevisiae deletion strains, locus YOR270C, strain vph1, hits give low values 0.835 | S. cerevisiae deletion strains, locus YOR290C, strain snf2, hits give low values 1.01 | S. cerevisiae deletion strains, locus YOR316C, strain cot1, hits give low values 1.01 | S. cerevisiae deletion strains, locus YPL051W, strain arl3, hits give low values 0.983 | S. cerevisiae deletion strains, locus YPL055C, strain LGE1, hits give low values 0.918 | S. cerevisiae deletion strains, locus YPL078C, strain atp4, hits give low values 0.947 | S. cerevisiae deletion strains, locus YPL106C, strain sse1, hits give low values 1.02 | S. cerevisiae deletion strains, locus YPL240C, strain hsp82, hits give low values 0.977 | S. cerevisiae deletion strains, locus YPL241C, strain CIN2, hits give low values 1.01 | S. cerevisiae deletion strains, locus YPL256C, strain CLN2, hits give low values 1.04 | S. cerevisiae deletion strains, locus YPR119W, strain clb2, hits give low values 1 | S. cerevisiae deletion strains, locus YPR141C, strain kar3, hits give low values 0.989 | S. cerevisiae deletion strains, locus YPR163C, strain tif3, hits give low values 1 | S. cerevisiae deletion strains, locus YPR167C, strain met16, hits give low values 1 | S. cerevisiae deletion strains, strain wtn01, hits give low values 0.956 | S. cerevisiae strains, strain wild type, hits give low values 0.975
